Compounds with a hit are over-represented: about 5.7% of the library has one in this group of screens.
DAX1 inh-1: DAX1 (NR0B1) inhibition, primary screen | actives 1.1% (n = 370,000) | inhibition, % at 6.8 µM | HEK293T StAR-luciferase reporter, SF-1/DAX-1 repression relief | AID 652010;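 active = inhibition above the mean over all tested compounds plus 3 SD, cut at about 3.6% in these data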;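 also: 0% = DAX-1 cells with DMSO and 100% = cells lacking DAX-1 with DMSO; higher inhibition means more luminescence from relief of DAX-1 repression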
AHR act: activators of human aryl hydrocarbon receptor; actives 2.5% (n = 320,000); P35869; activation, % at 5 µM; AHR-responsive luciferase reporter cells, luminescence; in the data active = activation above about 47%;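 also: 0% = vehicle wells and 100% = reference agonist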
DAX1 inh-2: inhibitors of human orphan nuclear receptor DAX1 (NR0B1) | HEK293 Gal4-DAX1 luciferase reporter, luminescence | inhibition, % at 6.75 µM | actives 0.99% (n = 340,000) | AID 504766;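 active = inhibition above the mean over all tested compounds plus 3 SD, cut at about 4.2% in these data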;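 also: 0% = DAX1-transfected cells with DMSO and 100% = empty-vector control cells with DMSO; inhibition shows as a rise in luminescence from relieved DAX1 repression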
Target sequence (P51843 207-470 limits assumed): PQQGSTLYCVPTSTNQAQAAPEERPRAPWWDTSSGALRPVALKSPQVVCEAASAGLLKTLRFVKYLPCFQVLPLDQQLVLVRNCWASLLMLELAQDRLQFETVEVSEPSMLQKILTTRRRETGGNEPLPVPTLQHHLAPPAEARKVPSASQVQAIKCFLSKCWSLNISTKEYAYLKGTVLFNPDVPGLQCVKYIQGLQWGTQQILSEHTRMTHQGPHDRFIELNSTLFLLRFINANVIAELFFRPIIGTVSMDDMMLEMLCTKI
hcDAF12 agonist: H. contortus DAF-12 activation, primary screen; HEK293 hcDAF-12 lit1-tk-luc reporter, luminescence; 0% DMSO, 100% Δ7-dafachronic acid; activation, % at 6.8 µM; actives 1.4% (n = 370,000);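 active = activation above the mean of all tested compounds plus 3 SD, cut at about 5.5% in these data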;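 also: 100% = response to 3 µM Δ7-dafachronic acid high control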
ssDAF-12 act: activators of S. stercoralis DAF-12 nuclear receptor | HEK293 ssDAF-12/GRIP1 lit1-tk-luc reporter, luminescence; % of 3 µM dafachronic acid response | activation, % at 6.8 µM | actives 1% (n = 370,000) | AID 652126;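 active = activation above the mean over all tested compounds plus 3 SD, cut at about 0.9% in these data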;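 also: 0% = DMSO-only wells and 100% = 3 µM delta7-dafachronic acid wells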
hgDAF12 agonist: hgDAF-12 agonism, primary luciferase screen; actives 1.8% (n = 370,000); activation, % at 6.8 µM; HEK293 GAL4-hgDAF12 UAS-luciferase reporter, agonist luminescence; normalized to butyrate control;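 active = activation above a cutoff set at the mean of all screened compounds plus 3 SD, cut at about 10% in these data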;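 also: 0% = DMSO wells and 100% = sodium butyrate wells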
* marks the source's active call; other numbers are inactive results; / = not tested or not shown.

SMILES	DAX1 inh-1	AHR act	DAX1 inh-2	hcDAF12 agonist	ssDAF-12 act	hgDAF12 agonist
CCOc1ccc(N2C(=O)c3ccccc3C2=O)cc1	1	-9	1	0	-1	-1
O=C1C2C3C=CC(C4CC34)C2C(=O)N1/N=C/c1c[nH]c2ccccc12 (stereo not drawn)	0	39	1	6.0*	2.2*	10*
CSc1nnc(NC(=O)C2CCCCC2)s1	0	1	0	0	0	2
O=C(Nc1cccc2ccccc12)c1cccc([N+](=O)[O-])c1	0	34	0	-1	-1	1
CC(=O)Nc1ccc(S(=O)(=O)NNC(=O)c2cc3c4ccccc4n(C)c3s2)cc1	0	75*	-2	2	0	0
O=C1NC[C@H](Cc2ccccc2)N(CC2CCN(CCc3ccc(-c4ccccc4)cc3)CC2)C1=O	3	/	-1	0	-1	-2
COc1ccc(/C=N/NC(=O)c2ccco2)cc1OCc1ccccc1	-1	16	1	0	-1	3
CCN(CC)CCCNC(=O)c1cc2c(=O)n(C)c3ccccc3c2n1C	3	8	7.5*	3	0	3
CSc1cccc(NC(=O)NNC(=O)C2CCN(S(=O)(=O)N(C)C)CC2)c1	1	1	0	-1	-1	0
CSc1nc2ccc(NC(=O)COc3ccccc3F)cc2s1	3.7*	24	-1	3	0	9
Cc1cccc(C(=O)OCC(=O)N2CCCCCC2)c1O	2	1	4.5*	5	0	2
Cc1cc(OCc2cc(C(=O)N(C)CC3CCOCC3)no2)cc(C)c1Cl	0	1	1	1	0	5
CCCc1nc2ccc(C)cn2c1Cc1cccc(Cl)c1	1	/	/	5.6*	1.6*	8
O=C(O)c1ccccc1NC(=S)NC(=O)c1sc2ccccc2c1Cl	0	1	3	-1	-1	0
O=C1NC[C@H](CCCCN2C[C@H](Cc3ccccc3)N(Cc3ccccc3)C(=O)C2=O)N(CCc2ccccc2)C1=O	3.8*	/	/	-1	-1	0
Cc1ccsc1C(=O)OCC(=O)Nc1ccc(Cl)cn1	2	1	1	-3	-1	2
CC(c1nc2ccccc2c(=O)[nH]1)N1CCCN(S(=O)(=O)c2ccc(F)cc2)CC1 (stereo not drawn)	0	5	0	0	0	-1
Cc1nc(S/C(=C/c2ccc(-c3ccc(Cl)cc3)o2)C(=O)O)n[nH]1	0	57*	0	1	-1	-2
CCOC(=O)Cn1c(=O)cc(C)c2ccccc21	1	-1	4.5*	0	-1	2
Oc1ccc(Cl)cc1C1=NNC(c2cccs2)C1 (stereo not drawn)	1	38	4	5.7*	0	14*
Cc1nc(Nc2ccc(Cl)cc2)c2oc3ccccc3c2n1	0	78*	-1	1	-1	-1
Cc1ccc(OCc2cc(C(=O)N3CCC(c4ccccc4Cl)C3)no2)cc1C (stereo not drawn)	0	8	0	3	-1	7
Cc1cc(NC(=O)CSc2nc(N)c(NC(=O)c3ccccc3)c(=O)[nH]2)no1	1	-3	-1	2	-2	3
CC(=O)c1ccc(OCc2cc(C(=O)N(C)Cc3ccccn3)no2)cc1	4.0*	/	0	4	1.0*	9
CSc1ccc(C2NC(=O)c3c(sc4c3CCN(C)C4)N2)cc1 (stereo not drawn)	-1	22	0	4	-1	1
SMILES	DAX1 inh-1	AHR act	DAX1 inh-2	hcDAF12 agonist	ssDAF-12 act	hgDAF12 agonist
O=C(O)CC(NNC(=O)c1ccccc1)C(=O)Nc1ccc([N+](=O)[O-])cc1 (stereo not drawn)	1	9	8.4*	2	-1	2
Cc1c(Cl)cccc1NC(=S)N=Nc1c(O)n(CN2CCOCC2)c2ccccc12	/	53*	-3	/	/	/
Cc1ccc(NC(=O)CCCC(=O)O)c(-c2nc3ccccc3[nH]c2=O)c1	0	37	1	2	0.9*	0
COc1ccc(C(=O)Nc2nnc(Cc3ccc(OC)c(OC)c3)s2)c(OC)c1	-2	-3	-1	-2	-2	0
O=C(N/N=C/C(Br)=C\c1ccccc1)c1cccs1	2	5	/	4	0	9
COCC(C)n1c(SCc2ccc(C(=O)OC)cc2)nc2ccccc2c1=O (stereo not drawn)	0	-2	-1	-4	-2	0
O=c1[nH]cnc2c1ncn2Cc1ccc([N+](=O)[O-])cc1	-1	-2	1	-3	-1	-1
CC1Oc2ccccc2OC1C(=O)Nc1ccccn1 (stereo not drawn)	0	68*	0	6.3*	0	3
O=C(Nc1ccc([N+](=O)[O-])cc1)c1cc(Cl)sc1Cl	2	-6	1	-3	-2	2
CC(C)c1ccc(NC(=O)COC(=O)CC2CCCC2)cc1	2	1	0	0	0	0
COC(=O)c1ccccc1NC(=O)C1CC=CCC1C(=O)O (stereo not drawn)	0	-1	1	0	-1	-1
Cc1ccc(-c2nc3c(Cl)cc(Cl)cc3c(=O)n2O)cc1	0	65*	1	6.0*	0	0
COc1ccc(C(=O)NC(=S)Nc2nc(C)cc(C)n2)cc1Br	0	-2	/	-1	-1	3
CN1CCN(c2ccc(-c3csc(N4CCC(C(N)=O)CC4)n3)cc2)CC1	/	/	/	-4	-2	-5
Cc1cc(C)c(C)c(S(=O)(=O)Nc2ccccc2C(=O)O)c1C	0	2	4.9*	1	-1	-2
O=C(c1ccccc1)c1cccc[n+]1[O-]	0	0	6.2*	-1	-1	0
COc1cc(-c2noc(C3CCCN(C(=O)c4c(F)cccc4F)C3)n2)cc(OC)c1OC (stereo not drawn)	0	9	-1	-2	-2	-2
O=C1CSc2ccccc2N1Cc1ccc(F)cc1	0	9	1	3	1.4*	2
CCCc1nnc(NC(=O)c2oc3ccccc3c2COCC)s1	0	/	-1	0	-1	1
COc1cc(/C=N/N=C2/C(=O)Nc3ccccc32)ccc1O	-1	20	0	6	1	8
Cc1noc(C)c1C(=O)Nc1ccc2ccccc2c1	-1	2	0	-2	-1	-2
CCCCc1c(-c2ccccc2OC)ncn1Cc1cccc(F)c1	0	/	/	0	-2	-3
Cc1cc2nc3ccc(N(C)C)cc3nc2cc1N	4.4*	11	3	6.3*	1.1*	9
Cc1ccc(NC(=O)c2ccc(OCC3CCCO3)cc2)cc1 (stereo not drawn)	3	4	3	4	0	12*
COc1cccc(Nc2nc(-c3ccc(O)cc3)cs2)c1	0	54*	0	1	-1	6
